Compound activity from PubChem BioAssay.
IL-1B inflam inh – blocks inflammasome-driven IL-1 beta release | THP-1 LPS/ATP IL-1B secretion, AlphaLISA, 16 h; stronger effect = lower value | activity change, % at 57.5 µM | AID 743279 | 360,000 tested, 4.7% active; in the data active means activity change below about -50%; inconclusive means mostly about -30% to -49%
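Secreted IL-1B measured by AlphaLISA bead assay after 16 h compound exposure of THP-1 cells; compounds (final up to 57.5 uM) added 1 h before LPS (250 ng/mL) and ATP (1.25 mM) stimulation; lower signal means less secretion.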
TDP1 cell noCPT – qHTS for Inhibitors of human tyrosyl-DNA phosphodiesterase 1 (TDP1): qHTS in cells in absence of CPT. DT40 Tdp1-/- hTDP1 cells, no CPT, ATP luminescence, 48 h. 420,000 tested, 15% active. AID 686978, 2013. Potency, µM (doses to about 46.2 µM), hits mostly inhibitors; further: nearly all actives have a fitted effect of over 55% in size
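Seeded 400 DT40-hTDP1 cells/well (vehicle DMSO, no 20 nM CPT); pinned compounds; ≥48 hr at 37 °C; CellTiter-Glo luminescence as viability measure.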
HT1080NT lethal – kills 2HG-producing HT-1080-NT fibrosarcoma cells; Potency, µM (top dose mostly 46.1 µM), usual class: cytotoxic; 360,000 tested, 1.6% active; AID 686970; HT-1080-NT fibrosarcoma viability, CellTiter-Glo ATP luminescence, 48 h;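 further: NT is the 2HG producing partner of a matched IDH1 knockdown line; nearly all actives have a fitted effect of over 55% in size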
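A 48-hour cytotoxicity screen used HT-1080-NT cells plated 2 hours before compound delivery. ATP-based CellTiter-Glo luminescence measured viability, normalized to DMSO and no-cell controls.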
HT1080 IDH1KD tx – toxicity to HT-1080 IDH1 knockdown cells (counter line); HT-1080 IDH1 knockdown viability, ATP luminescence, 48 h; Potency, µM (top dose mostly 46.1 µM), most hits filed as cytotoxic; 360,000 tested, 2% active
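Using the IDH1-knockdown HT-1080 line run in the same batch and compound series as the NT line, viability after 48 h at 37 °C was determined by CellTiter-Glo luminescence and expressed as % activity.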
DT40 TDP1 CPT – growth inhibition of DT40 Tdp1-/-;hTDP1 cells with camptothecin (screen for TDP1 inhibitors); chicken DT40 Tdp1-/-;hTDP1 cells + 20 nM CPT, ATP luminescence, 48 h; 420,000 tested, 12% active; AID 686979; Potency, µM (highest dose often 46.2 µM), most hits filed as inhibitors; further: nearly all actives have a fitted effect of over 55% in size
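Cell growth measured by CellTiter-Glo luminescence after a minimum 48 h, 37 C compound exposure with 20 nM CPT in Tdp1-knockout DT40 cells stably expressing hTDP1, seeded 400/well; qHTS titration format.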
Numbers stand for hits; - = inactive; ? = inconclusive; . = no result shown; [ ] = another dose, or the depositor's remark. An excerpt weighted towards active compounds, which were near 19% of everything screened. Unless noted, the call rests on the fitted dose curve; in most records, active means well fitted curve in the direction sought with a large enough effect; inconclusive means small, poorly fitted or top-dose-only effect, or another doubt; inactive means no such curve, though single readings can be large; an effect the other way counts as inactive or inconclusive.

SMILES | IL-1B inflam inh | TDP1 cell noCPT | HT1080NT lethal | HT1080 IDH1KD tx | DT40 TDP1 CPT
Nc1ccc2nc(SCC(=O)Nc3ccc(N4CCOCC4)c(Cl)c3)sc2c1 | - | 23.1µM | ? | - | ?
COc1ccccc1[N+](=O)[O-] | - | - | - | - | -
CC(=O)c1cccc(NC(=O)c2ccc3nc(C(C)C)oc3c2)c1 | . | 16.4µM | . | . | ?
Cc1nn(CC(=O)Nc2cccc(O)c2)c(=O)c2ccccc12 | - | - | - | - | -
O=C1NC(=O)C2(CCCCCCCCCCC2)N1 | - | - | - | - | -
CN(CC(=O)Nc1ccccc1C(F)(F)F)C(=O)COc1ccccc1Cc1ccccc1 | - | 16µM | - | - | ?
Cc1ccc(CN2C3=NCCCN3c3ccccc32)cc1 | - | ? | - | - | 15µM
O=C1CSc2ccc(C(=O)NCCc3ccc(Cl)cc3Cl)cc2N1 | - | 15µM | ? | ? | ?
COc1ccccc1CCNC(=O)c1cccc(S(=O)(=O)N2CCc3ccccc3C2)c1 | - | ? | - | - | -
CCc1nc2ccc(C(=O)NCCCn3ccnc3)cn2c1N(C)Cc1cccs1 | - | ? | - | - | ?
COc1ccc(C2(C)NC(=O)N(CC(=O)c3cc(C)n(C4CC4)c3C)C2=O)cc1OC (centres undefined) | - | 13µM | - | - | 18µM
COC(=O)C1=C(C)Nc2c(c(=O)n(C)c(=O)n2C)C1c1ccc(C)cc1 (centres undefined) | - | - | - | - | -
S=c1[nH]ncn1/N=C/c1ccccc1 | - | 23µM | - | -[9.24 µM] | ?
Cc1nn(-c2ccccc2)c(N2CCCC2)c1/C=N/NC(=O)c1ccccc1O | - | ? | - | ? | ?
CCc1noc(C)c1C(=O)Nc1nc(-c2ccc(OC)c(OC)c2)cs1 | ? | ? | - | - | ?
CCOC(=O)Cc1c(C)nc2cc(-c3ccc(C(C)(C)C)cc3)nn2c1C | . | 15µM | . | . | ?
C=CCSc1nc(-c2ccc(OC)cc2)c(C#N)c(=O)n1CC=C | -102 | 26µM | - | ? | 16µM
O=C(CS(=O)(=O)Cc1ccccc1)NCc1ccco1 | - | - | - | - | -
CN(C)C(=O)c1nc2ccc(Cl)cn2c1CN1CCCC(OCc2ccccc2)C1 (centres undefined) | - | ? | - | - | -
Cc1ccccc1NC(=O)CSc1ccc(-c2ccccn2)nn1 | - | ? | - | - | ?
Cc1cccc(NC(=O)CCc2nc3sc4c(c3c(=O)[nH]2)CCCC4)n1 | - | 18µM | - | - | ?
Cc1cccc(NC(=O)CSc2ccc3nnc(-c4cccnc4)n3n2)c1 | - | - | - | - | -
O=c1cnc2cnc(Oc3ccccc3)nc2n1C[C@H]1CCCO1 | . | ? | . | . | -
Cc1nn(CCCC(=O)NCc2ccc(F)cc2)c(=O)c2nccn12 | - | - | - | - | -
CCc1ccc(S(=O)(=O)c2nnn3c2nc(Nc2ccc(C)c(Cl)c2)c2sccc23)cc1 | . | - | . | . | ?
SMILES | IL-1B inflam inh | TDP1 cell noCPT | HT1080NT lethal | HT1080 IDH1KD tx | DT40 TDP1 CPT
CC(=O)c1c(OC(=O)c2ccccc2)ccnc1C(F)(F)F | - | - | - | - | -
Cc1ccccc1CSc1nc2ccccc2c(=O)n1C | - | 25.9µM | - | - | ?
Cc1ccc(N2C(=O)CCSC23C(=O)N(Cc2ccccc2)c2ccccc23)cc1 (centres undefined) | . | 16µM | . | . | ?
CCN(c1ccccc1)S(=O)(=O)c1ccc(NC(=O)c2cc(=O)c3c(C)cc(C)cc3o2)cc1 | . | - | . | . | -
Cc1ccc(Nc2nc(-c3ccc(S(=O)(=O)N4CCCC4)cc3)cs2)cc1C | ? | 21µM | ? | ? | ?
CN(C(=O)CSc1nc2ccccc2n1CC(=O)N(C)C1CCCCC1)c1ccc(F)cc1 | . | 29.1µM | . | . | ?
O=C(Cn1cc(SCc2ccc(C(F)(F)F)cc2)c2ccccc21)N1CCCCCC1 | . | ? | . | . | 18µM
O=S(=O)(c1ccccc1)n1cc(-c2cccc3nccn23)c2ccccc21 | - | ? | ? | ? | ?
Cc1cc(Cl)cc(C)c1OCCn1ccnc1 | - | 5.2µM | - | - | 5.2µM
C[C@@H]1CCCCO[C@H](CN(C)C(=O)Cc2ccccc2)[C@@H](C)CN([C@H](C)CO)C(=O)c2cc(NC(=O)Nc3ccccc3)ccc2O1 | - | 29.1µM | - | - | -
CCC(C)c1ccccc1NC(=O)COC(=O)c1ccc2[nH]c3c(c2c1)CCCC3 (centres undefined) | - | 18µM | - | ? | 16µM
COc1ccc(S(=O)(=O)NC(C)CCc2ccccc2)cc1 (centres undefined) | - | ? | - | - | ?
CC1SC(c2ccc(F)cc2)NC1=O (centres undefined) | - | - | - | - | -
N=C1N(c2ccccc2)C(=S)C(=Nc2ccccc2)N1c1ccccc1 | - | 13µM | - | ? | 18.4µM
COc1ccc(C2=NN(c3ccccc3)C(c3cn(CCC(=O)O)nc3-c3ccccc3)C2)cc1 (centres undefined) | - | - | - | - | -
Cc1cc(C)cc(OCCCn2c(CCNC(=O)C3CCCCC3)nc3ccccc32)c1 | . | 15µM | . | . | 12µM
C[n+]1ccc(/C=C/c2ccc(C=S)cc2)c2ccccc21 | . | 3.16µM | . | . | 3.98µM
COc1cc(CNC(=O)c2cc(-c3cc(Cl)ccc3OC)n[nH]2)cc(OC)c1 | - | ? | - | - | ?
CCCCS(=O)(=O)N1CCN(S(=O)(=O)c2cccs2)CC1 | - | - | - | - | -
Cc1ccccc1CCNC(=O)C1CCC(=O)N(CCc2cccc(F)c2)C1 (centres undefined) | - | ? | - | - | ?
Cc1ccc(C)c(Cn2c(=O)n(-c3ccc(F)cc3)c(=O)c3sc4ccccc4c32)c1 | . | - | . | . | ?
COc1ccccc1NC(=O)C/C(C)=N/NC(=O)COc1c(Br)cc(Br)cc1OC | - | ? | - | - | -
CC(=O)Nc1ccc(C(=O)n2cnc3cc(C)c(C)cc32)cc1 | - | - | - | - | -
CCn1c(SCC(=O)Nc2nc3ccc(C)cc3s2)nc2c(c1=O)SC(C)C2 (centres undefined) | -83 | 10µM | - | - | 16µM
O=S(=O)(c1ccc(Cl)cc1)N1c2ccccc2Oc2nc3ccccc3nc21 | - | 16µM | - | - | 23µM
Cc1ccc(C2=NN(C(=O)CCl)C(c3cccs3)C2)o1 (centres undefined) | -102 | 2.6µM | 4.6µM | 2.3µM | 2.1µM
COCCOC(=O)c1[nH]c2c(c1C)C(=O)CC(c1ccco1)C2 (centres undefined) | - | 0.73µM | 2.3µM | 1.6µM | 1µM
